KLF5 inhibitor = KLF5 expression inhibitors, primary screen, DLD-1 cells, luminescence | actives 0.23% (n = 290,000) | AID 1700, 2009 | inhibition, % at 5 µM | DLD-1 KLF5 promoter-luciferase reporter;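 active = inhibition above a per-plate limit of that plate's mean compound inhibition plus 3 SD, cut at about 60% in these data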;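 also: 0% = DMSO wells and 100% = LY294002 at 200 µM; higher means less KLF5 promoter-driven luciferase light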
APP transl inh = inhibitors of APP translation via 5'UTR reporter, primary screen, APP 5'UTR luciferase, SH-SY5Y cells; SH-SY5Y APP 5'UTR-luciferase reporter, luminescence; inhibition, % at 2 µM; actives 0.82% (n = 190,000);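 active = inhibition above a set limit, derived from the sample mean plus 3 SD, cut at about 45% in these data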
IEC-6 tox = cytotoxicity in IEC-6 intestinal epithelial cells, primary screen, cytotoxicity control for KLF5 inhibitor project, cell-based, luminescence. IEC-6 cytotoxicity, luminescence viability. inhibition, % at 5 µM. actives 0.78% (n = 290,000). AID 1825, 2009;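 also: 0% = plate median of test compound wells and 100% = cytotoxic reference compound wells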
BaF3 tox = parental Ba/F3 cell viability inhibition, counter-screen for JAK2V617F inhibitor project, murine pro-B, CellTiter-Glo luminescence; CellTiter-Glo ATP luminescence; inhibition, % at 5.6 µM; actives 1.1% (n = 220,000);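 active = inhibition above a per-campaign cutoff, the mean inhibition of all tested compounds plus 3 SD, cut at about 27% in these data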;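 also: 0% = DMSO wells and 100% = JAK Inhibitor I control wells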
Ba/F3 V617F tox = reduced viability of JAK2V617F-dependent Ba/F3 cells, primary screen, JAK2V617F inhibitor project, cell-based, Ba/F3 EpoR-JAK2V617F, luminescence; AID 1446, 2008; inhibition, % at 5.6 µM; actives 1.1% (n = 220,000); ATP luminescence;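 active = inhibition above the campaign mean plus 3 SD over all tested compounds, cut at about 24% in these data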;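 also: cytokine-independent growth of Ba/F3 cells driven by EpoR plus mutant JAK2; 0% = DMSO-treated cells and 100% = JAK inhibitor I control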
aSyn 5UTR inh = MLPCN primary screen, SNCA 5' untranslated region | alpha-synuclein 5'UTR reporter, inhibitor activity | inhibition, % (tested at 7.5 µM) | actives 0.82% (n = 300,000); in the data active = inhibition above about 60%;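 also: H4 neuroglioblastoma cells stably carrying SNCA 5'UTR luciferase fusion; 0% = DMSO wells and 100% = positive control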
IEC-6 tox confirm = cytotoxic compounds in IEC-6 epithelial cells, confirmation, cytotoxicity control, cell-based, luminescence; shares compounds with IEC-6 tox; AID 1907, 2009; inhibition, % at 5 µM; actives 63% (n = 1,900); IEC-6 rat intestinal epithelial viability;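 also: 0% = vehicle and 100% = reference cytotoxic drug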
Starred values were filed as active, the others as inactive; / = no result shown. Only some compounds are listed: those with a hit (about 2.1% of all), similar ones and a draw of the others. Rule as the data show it, unless noted: active = inhibition above about 22%; inactive = the rest.

SMILES	KLF5 inhibitor	APP transl inh	IEC-6 tox	BaF3 tox	Ba/F3 V617F tox	aSyn 5UTR inh	IEC-6 tox confirm
COC(=O)c1cc(C)nc2c1C(=O)C(=O)C=C2N1CCOCC1	26.0	/	19.7	/	/	37.3	/
Cc1ccc2c(CNCc3ccccc3)cc(=O)oc2c1	40.4	/	27.8*	/	/	-64.8	28.8*
COc1ccccc1C(=O)Nc1ccc2c(c1)nc(CCNC(=O)c1ccccc1)n2C	44.6	/	60.1*	76.4*	85.1*	-9.7	42.5*
O=C(N/N=C/c1cccs1)c1cccnc1	-33.2	/	3.5	-3.3	-5.9	6.7	/
Cc1nnc(N/N=C/c2ccc(-c3ccc(Br)cc3)o2)n1N	-35.9	-7.8	36.8*	7.0	1.4	-27.9	-10.9
Cc1cc(C)c(C)c(OCC(O)CN2CCN(c3ccccn3)CC2)c1 (centres undefined)	-9.2	/	3.7	/	/	7.4	/
CCc1ccc(S(=O)(=O)N2CCCC(N3CCN(c4ccc(OC)cc4)CC3)C2)cc1 (centres undefined)	-27.2	/	-0.1	/	/	24.1	/
Cc1ccc(C(=O)NC(C#N)=C(Cl)Cl)cc1	-15.7	57.7*	70.2*	-4.3	11.4	-191.3	18.8
Cc1ccsc1C(=O)N1CCCC(N(C)Cc2ccccc2)C1 (centres undefined)	-8.0	/	-3.1	/	/	3.8	/
CCCCn1c(N)c(N(CCC(C)C)C(=O)C2CC(=O)N(c3ccc(OC)cc3OC)C2)c(=O)[nH]c1=O (centres undefined)	/	/	/	/	/	-1.5	/
c1ccc(-c2noc(-c3ccncc3)n2)nc1	-66.3	-103.6	29.0*	34.2*	32.7*	-61.6	25.2*
O=C(NCCCn1ccnc1)c1ccc(C(F)(F)F)cc1	-4.6	/	-8.7	/	/	-5.7	/
Cn1cnc([N+](=O)[O-])c1Sc1ncnc2nc[nH]c12	-4.8	/	34.9*	28.9*	55.7*	45.8	46.6*
C/C(=N\NC(=O)c1ccccc1Cl)c1ccccn1	36.0	/	41.3*	/	/	81.9*	65.6*
O=C(Nc1nc2ccc(F)cc2s1)C1CCN(S(=O)(=O)c2cc([N+](=O)[O-])ccc2Cl)CC1	-58.1	-7.7	-6.7	5.2	10.7	-197.2	/
COc1cc(C2c3cc4c(cc3C(OC3OC5COC(c6cccs6)OC5C(O)C3O)C3COC(=O)C23)OCO4)cc(OC)c1O (centres undefined)	40.6	/	93.2*	102.0*	98.4*	81.7*	74.0*
Oc1[nH]c2ccc(Br)cc2c1N=NC(=S)Nc1ccc(F)cc1	6.7	/	21.9*	2.4	0.0	52.4	9.2
COc1ccc(NS(=O)(=O)c2cc(N/C(=N\S(=O)(=O)c3ccccc3)c3ccc(F)cc3)ccc2Cl)cc1	12.5	7.1	38.7*	60.6*	63.9*	15.0	0.0
Cc1ccc(Nc2nc(-c3ccncc3)cs2)cc1	-93.3	-128.8	27.1*	6.7	-0.1	-331.1	83.6*
O=C(N/N=C/c1cccnc1)c1cc(-c2ccc(Br)cc2)nc2ccccc12	11.4	/	25.7*	/	/	/	20.8
CCOC(=O)c1[nH]c(C)c(C(=O)Nc2ccc(C)cc2C)c1C	37.8	70.2*	51.0*	52.3*	59.0*	-27.8	48.2*
COc1ccc(OC)c(NC(=O)NNC(=O)COc2ccc([N+](=O)[O-])cc2)c1	-12.4	/	-2.1	/	/	3.9	/
Cc1ccc(C)c(Nc2cc(C)nc(-c3ccccc3O)n2)c1	35.1	/	48.3*	/	/	10.4	26.9*
COC(=O)C1=C(C)NC(C)=C(C(=O)OC)C1c1cc2cc(C)ccc2[nH]c1=O	5.1	8.0	1.2	-2.4	-0.7	15.0	/
Cc1cc(C)cc(NC(=O)CCn2c(=O)c3cccn3c3ccccc32)c1	30.5	/	40.5*	/	/	-3.3	37.0*
SMILES	KLF5 inhibitor	APP transl inh	IEC-6 tox	BaF3 tox	Ba/F3 V617F tox	aSyn 5UTR inh	IEC-6 tox confirm
CCc1cccc(NC(=S)Nc2cccc3ccccc23)c1	-48.0	/	29.2*	/	/	-30.1	14.2
Cc1ccc(C)c(N2CCN(S(=O)(=O)c3cc4c(cc3C)NC(=O)CO4)CC2)c1	-15.8	/	-8.3	/	/	13.5	/
CNc1ccccc1C(=O)OCC(=O)N(CCOC)c1c(N)n(CC(C)C)c(=O)[nH]c1=O	/	/	/	/	/	14.0	/
CC(/C=N/NC(=O)c1cccc(F)c1)=C\c1ccccc1	-47.8	/	28.3*	/	/	-254.5	5.7
CCCC(=O)N1CCN(c2ccc(NC(=O)c3ccc([N+](=O)[O-])o3)cc2)CC1	-5.4	70.1*	90.5*	45.0*	90.2*	39.6	44.8*
Cc1nc2c3cc(Cl)ccc3n(CCN3CCCCC3)c2s1	16.2	11.7	41.4*	35.6*	15.8	6.6	16.7
CCOc1ccc(N2C(=O)C(CC(=O)Nc3ccc(F)cc3)N(Cc3ccccn3)C2=S)cc1 (centres undefined)	-0.3	18.2	4.5	7.5	-1.0	8.3	/
Cc1cc(NC(=O)c2ccc([N+](=O)[O-])o2)ccc1NC(=O)c1ccco1	9.8	79.0*	86.7*	78.3*	83.0*	-110.4	25.3*
CCCN(CCC)c1nc(-c2ccccn2)nc2ccccc12	34.2	/	93.1*	/	/	-45.3	32.7*
O=S(=O)(NC1CCSc2ccccc21)c1ccc(Cl)nc1 (centres undefined)	-26.1	/	9.4	/	/	2.2	/
COC(=O)C(NC(=O)CNS(=O)(=O)c1ccc(Br)cc1)c1ccccc1 (centres undefined)	-0.5	3.0	4.8	2.8	0.8	-1.1	/
CS(=O)(=O)N1CCN(C(=O)Cc2ccc(Br)cc2)CC1	-30.2	/	-7.3	/	/	-8.4	/
CC(C)Oc1ccc(C2CC(=O)N(C)C2=O)cc1 (centres undefined)	-21.2	/	2.9	/	/	-7.3	/
CCCc1nc(SCC(=O)NCC2CCCO2)c2c(=O)n(C)c(=O)n(C)c2n1 (centres undefined)	-30.8	/	-3.4	/	/	15.4	/
C/C(=N\NC(=O)c1ccc(C)cc1)c1c(C)[nH]n(-c2ccccc2)c1=O	-27.9	/	43.5*	/	/	66.8*	25.4*
